# Where “and” joins values, the source holds several entries; their conditions need not be identical. Equal entries are not always repeated.
# Assays:
# Format in all cases: functional
# [1] = molecular target: Solute carrier family 2, facilitated glucose transporter member 1 (Homo sapiens) (UniProt P11166); assay: ST_JUDE_LEISH: Cytotoxicity at 2uM final concentration against transgenic Leishmania Mexicana promastigotes LmGLUT1 that are glucose transport deficient and complemented with the human glucose transporter GLUT1. Activity is measured by DNA content using SYBR green in vitro
# Solute carrier family 2, facilitated glucose transporter member 1 (Homo sapiens), sequence (P11166 whole entry): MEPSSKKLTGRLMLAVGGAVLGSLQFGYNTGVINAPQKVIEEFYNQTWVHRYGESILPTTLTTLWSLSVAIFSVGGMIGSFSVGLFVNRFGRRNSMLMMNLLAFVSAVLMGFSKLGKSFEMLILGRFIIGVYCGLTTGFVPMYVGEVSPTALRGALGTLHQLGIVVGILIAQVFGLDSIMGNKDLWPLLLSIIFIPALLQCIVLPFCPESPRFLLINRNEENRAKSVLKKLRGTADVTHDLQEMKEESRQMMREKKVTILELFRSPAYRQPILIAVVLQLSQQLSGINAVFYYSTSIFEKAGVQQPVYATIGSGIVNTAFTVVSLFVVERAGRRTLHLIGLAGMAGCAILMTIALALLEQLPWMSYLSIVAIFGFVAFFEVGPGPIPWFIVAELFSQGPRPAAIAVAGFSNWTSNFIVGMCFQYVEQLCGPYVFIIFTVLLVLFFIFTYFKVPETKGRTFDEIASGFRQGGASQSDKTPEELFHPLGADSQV
# [2] = molecular target: Hexose transporter 1 (Plasmodium falciparum) (UniProt O97467); assay: ST_JUDE_LEISH: Cytotoxicity at 2uM final concentration against transgenic Leishmania Mexicana promastigotes LmPfHT that are glucose transport deficient and complemented with the Plasmodium falciparum hexose transporter. Activity is measured by DNA content using SYBR green in vitro
# [3] = molecular target: Glucose transporter (Leishmania mexicana) (UniProt O61059); assay: ST_JUDE_LEISH: Cytotoxicity at 2uM final concentration against transgenic Leishmania Mexicana promastigotes LmGT2 that are glucose transport deficient and complemented with the L. Mexicana glucose transporter 2. Activity is measured by DNA content using SYBR green in vitro
SMILES,inhibition [1],inhibition [2],inhibition [3]
CCCN(Cc1nnc(-c2ccco2)o1)C(=O)C1CCN(c2ncc(C(F)(F)F)cc2Cl)CC1,11.4%,10.2%,10.8%
CCNc1cc(C(=O)N[C@@H](Cc2ccccc2)[C@H](O)CNC2CCC(F)(F)CC2)c(F)c(N2CCCCS2(=O)=O)c1,-0.9%,-1.47%,-1.39%
N#Cc1ccc2c(c1)CN(CC[C@H]1CC[C@H](NC(=O)/C=C/c3c[nH]c4ccccc34)CC1)CC2,7.48% and 1.99%,6.9% and 1.06%,5.69% and -2.35%
COc1cc(NCCCNC(=O)c2ccc(Cl)c(Cl)c2)nc2ccccc12,5.42%,5.69%,5.08%
Cc1csc2nc(-c3ccccn3)nc(Nc3ccncn3)c12,1.73%,3.39%,1.79%
Cc1ccc(C(=O)c2oc3ccc4c(C)cc(=O)oc4c3c2C)cc1,-0.73%,-0.13%,0.22%
Cc1cccc2nc(-c3cccc(-c4ccc(NC(=O)C(C)(C)c5ccccn5)cc4)c3)[nH]c12,3.05%,1.16%,2.94%
CSc1cccc(NC(=O)c2cc3ccccc3oc2=O)c1,0.58%,0.06%,-3.2%
COc1ccc(-c2csc3ncnc(Cl)c23)cc1,5.44%,5.72%,4.99%
CCOc1c(OC)ccc2c1CCN(CCN1CCC(CNC(=O)c3ccc(-c4ccc(C(F)(F)F)cc4)cc3)CC1)C2,-1.88%,-0.64%,0.24%
O=C(NCc1cccc2ccccc12)C(c1cc2ccccc2o1)N1CCN(C(c2ccccc2)c2ccccc2)CC1 (stereo not drawn),3.87%,1.42%,-2.97%
CN1CCN(c2ccc3nccc(CCN4CCC(NCc5ccc6c(n5)NC(=O)CO6)CC4)c3n2)CC1,-0.03%,-0.01%,-0.12%
COc1ccc(N2C(=O)C3C(C2=O)C2(C)c4ccccc4C3(C)c3ccccc32)c([N+](=O)[O-])c1 (stereo not drawn),9.9%,8.14%,9.94%
COc1cc2nc(N3CCC(CNC(=O)c4ccc(-c5ccc(Cl)cc5)cc4)CC3)nc(N)c2cc1OC,9.23%,8.03%,9.81%
COc1ccc2ncc(F)c(CCN3CCC(NCc4cc(OC)c5c(c4)OCCO5)CC3)c2n1,7.06%,6.92%,1.31%
O=c1c2ccccc2[nH]c2nc3ccccc3c(Nc3ccccc3)c12,10.2%,12.5%,8.59%
COc1ccc(NC(=O)NC2CCN(c3ccnc4ccccc34)C2)cc1 (stereo not drawn),0.52%,0.7%,2.29%
Cc1ccc(S(=O)(=O)c2nc(S(=O)(=O)c3ccccc3)sc2NCC2CCCO2)cc1 (stereo not drawn),11.8%,11.1%,9.48%

SMILES,inhibition [1],inhibition [2],inhibition [3]
O=C(/C=C/c1ccc(Cl)c(Cl)c1)NCCCCCN1CCCC(C(=O)Nc2ccc(Cl)c(Cl)c2)C1 (stereo not drawn),-0.31%,-1.19%,-0.96%
COc1ccc(C=C2SC(=N)N(c3ccccc3OC)C2=O)cc1,6.44%,5.54%,6.86%
Cc1cc(NC(=O)Nc2cccc(Cl)c2Cl)c2ccccc2n1,6.15%,6.44%,2.66%
c1ccc2c(NCCOCCNc3c4ccccc4nc4ccccc34)c3ccccc3nc2c1,1.61%,2.67%,3.48%
O=C(CC1CCCCC1)NCC(NCCCNc1cc(=O)c2ccccc2[nH]1)c1cc(Br)cc(Br)c1 (stereo not drawn),3.89%,-1.16%,2.63%
COc1ccc(Cl)cc1NC(=O)CN(C)C(=O)c1cnn(-c2ccccc2)n1,1.85%,-0.34%,3.11%
Cc1cc(-c2cccc(CNCc3ccccc3)c2)ccc1S(=O)(=O)NCCN1CCCC1,6.02%,8.53%,5.69%
CCc1ccc(-n2cc(C(=O)c3cc(Br)ccc3O)cc(C#N)c2=O)cc1,3.35%,3.08%,2.28%
CSc1sc(NC(=O)Nc2cccc(C(F)(F)F)c2)cc1C#N,1.55%,1.51%,1.15%
O=C1COC2(CN1C1CCN(Cc3ccc(O)cc3Cl)C1)c1ccccc1-c1ccccc12 (stereo not drawn),2.42%,2.74%,1.29%
CCCCN(CCCC)/C(=N/C(=N)NCc1ccc(Cl)c(Cl)c1)NCCCCCCN/C(=N\C(=N)NCc1ccc(Cl)c(Cl)c1)N(CCCC)CCCC,-0.73%,-0.52%,-0.96%
COc1ccc(C2CC(=O)C3=C(C2)NC(C)=C(C(=O)OC(C)C)C3c2ccc(O)cc2)cc1OC (stereo not drawn),8.55%,8.07%,5.45%
CC1(C)CN(CCC2CCC(NC(=O)/C=C/c3ccccc3F)CC2)Cc2ccc(C#N)cc21 (stereo not drawn),3.59%,1%,1.48%
O=C(/C=C/c1ccc(Cl)c(Cl)c1)NCCCCCN1CCCC(CNS(=O)(=O)c2cccc(C(F)(F)F)c2)C1 (stereo not drawn),-0.87%,-0.18%,-1.57%
COc1ccc(CNCCCCCCCNCc2ccc(Cl)c(Cl)c2)cc1Cl,5.86%,4.67%,2.7%
COc1ccc(OCCON)cc1,7.35%,10.4%,8.87%
CCOC(=O)N1CCN(CCCNc2c3ccc(Cl)cc3nc3ccc(OC)cc23)CC1,4.11%,3.33%,1.42%
Cc1oc(-c2ccccc2)nc1CCOc1ccc(C[C@H](Nc2ccccc2C(=O)c2ccccc2)C(=O)NCc2ccccn2)cc1,4.4%,4.88%,4.35%

# From ChEMBL document CHEMBL3433997, “St. Jude Leishmania screening dataset” (2016)
